Data published in PubChem BioAssay AID1851 (National Center for Advancing Translational Sciences (NCATS), 2009).
Screen size: about 16,000 compounds; about 5,700 (36%) were called active. Roughly 24% stayed inconclusive and do not appear here. The list shows a part of the results. Values without a mark were called inactive. Calls come from the whole dose curve; as a rule, active = well fitted curve in the direction sought with a large enough effect; inconclusive = small, poorly fitted or top-dose-only effect, or effect the other way; inactive = no such curve, though single readings can be large or run the other way.

These molecules were tested against Cytochrome P450 1A2 (Homo sapiens) (UniProt P05177) (assay: Cytochrome panel assay with activity outcomes). Conditions: recombinant CYP, pro-luciferin dealkylation, luminescence, p450-cyp1a2; series mostly up to 57.1 µM; activity, negative = inhibition: at the top concentration.
% is set by controls: 0 for no effect and ±100 for the full control effect.

Chain of Cytochrome P450 1A2 (Homo sapiens) (P05177 whole entry, looked up): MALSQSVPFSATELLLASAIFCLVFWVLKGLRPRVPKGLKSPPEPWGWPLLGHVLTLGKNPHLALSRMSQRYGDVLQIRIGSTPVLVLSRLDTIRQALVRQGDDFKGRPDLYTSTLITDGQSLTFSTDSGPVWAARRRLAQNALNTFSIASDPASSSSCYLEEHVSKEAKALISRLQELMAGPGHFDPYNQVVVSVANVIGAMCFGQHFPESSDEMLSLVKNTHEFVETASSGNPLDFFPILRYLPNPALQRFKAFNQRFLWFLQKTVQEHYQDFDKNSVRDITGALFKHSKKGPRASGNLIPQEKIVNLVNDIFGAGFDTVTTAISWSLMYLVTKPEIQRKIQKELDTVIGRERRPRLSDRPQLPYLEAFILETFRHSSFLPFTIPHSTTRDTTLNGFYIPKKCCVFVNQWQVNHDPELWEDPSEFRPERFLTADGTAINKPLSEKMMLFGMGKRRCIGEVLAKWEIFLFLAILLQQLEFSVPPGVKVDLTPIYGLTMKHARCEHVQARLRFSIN

Question: `c1ccc(Oc2cc(-c3ccccc3)ncn2)cc1` was tested. Which AC50 did it give?
Answer: 2.82 µM (active)

Question: `FC(F)(F)c1cc(CN2CCCC3(CCNCC3)C2)cc(C(F)(F)F)c1` was tested. Which “activity, negative = inhibition” value did it give?
Answer: -20.7%

Question: For `CCc1nnc(NS(=O)(=O)c2ccc(N=Cc3c(C)[nH]n(-c4ccc(C)cc4)c3=O)cc2)s1`, which “activity, negative = inhibition” value is on record?
Answer: -14.8%

Question: With `C[C@@H]1/C=C\CC(=O)OC[C@H]2O[C@@H](C=C[C@@H]2O)[C@H](C)/C=C\CC(=O)OC[C@H]2O[C@H]1C=C[C@@H]2O` as the molecule, how does the activity, negative = inhibition read?
Answer: 7.11% [at 11.4 µM]

Question: How did the AC50 turn out when `O=C(c1ccco1)N1CCC2(CC1)CCN(c1cccc(-c3ccccc3)c1)CC2` was run?
Answer: 15.8 µM (active)

Question: For `O=S(=O)(c1cnccc1N1CCN(CCO)CC1)N1CCCC1`, which activity, negative = inhibition is on record?
Answer: -8.25% [at 2.29 µM]

Question: With `COCc1nnc(NC(=O)CC(c2ccccc2)c2ccccc2)s1` as the molecule, how does the “activity, negative = inhibition” value read?
Answer: 7.41%

Question: How did the AC50 turn out when `CSc1ccccc1NC(=O)CSCc1ccc(C)cc1` was run?
Answer: 7.08 µM (active)

Question: With `O=C(O)[C@@H]1[C@@H]2C[C@@H]3[C@@H](OC(=O)[C@@H]31)[C@H]2Br` as the molecule, how does the activity, negative = inhibition read?
Answer: -4.92% [at 11.4 µM]

Question: `COc1cccc(-c2nnc3n2N=C(C(C)(C)C)CS3)c1` was tested. Which AC50 did it give?
Answer: 2.82 µM (active)

Question: For `CSC(=NC#N)N1CCN(c2ccc(Cl)cc2)CC1`, which AC50 is on record?
Answer: 4.47 µM (active)

Question: With `O=c1c(-c2ccc(F)cc2)nc2cnc(N3CCOCC3)nc2n1C[C@H]1CCCO1` as the molecule, how does the AC50 read?
Answer: 1.58 µM (active)

Question: How did the AC50 turn out when `Cn1c(-c2ccc3c(c2)OCO3)cc(=O)c2ccccc21` was run?
Answer: 5.01 µM (active)

Question: For `CC(/C=N/NC(=O)Cc1cccs1)=C\c1ccco1`, which AC50 is on record?
Answer: 11.2 µM (active)

Question: `Oc1c(CN2CCOCC2)ccc(CN2CCOCC2)c1O` was tested. Which activity, negative = inhibition did it give?
Answer: -11.9% [at 2.29 µM]

Question: `O=C(O)[C@H]([C@H]1NCCS1)N1Cc2ccccc2C1` was tested. Which “activity, negative = inhibition” value did it give?
Answer: -13.4% [at 2.29 µM]

Question: How did the AC50 turn out when `O=C(C/C=N/OCc1ccc(Cl)cc1Cl)c1ccc(Cl)cc1` was run?
Answer: 2.82 µM (active)

Question: How did the “activity, negative = inhibition” value turn out when `Cc1ccc(NC(=O)/C(=C\c2cccc([N+](=O)[O-])c2)NC(=O)c2cccs2)cc1` was run?
Answer: -27.3%

Question: `COCCn1c(=O)c(-c2ccc(OC)cc2)nc2cnc(N3CCNCC3)nc21` was tested. Which AC50 did it give?
Answer: 6.31 µM (active)

Question: Which AC50 does the source give for `Cc1cc(C(C)(C)C)cc(CNC2CCCCC2)c1O` here?
Answer: 3.16 µM (active)

Question: `O=C(CCc1ccccc1)Nc1nncs1` was tested. Which AC50 did it give?
Answer: 10 µM (active)

Question: Which AC50 does the source give for `Cc1cc(C)c(/C=C2/C(=O)Nc3ccccc32)[nH]1` here?
Answer: 0.794 µM (active)

Question: For `CCCCC#Cc1ccccc1CC(=O)Nc1ccccc1`, which AC50 is on record?
Answer: 2.51 µM (active)

Question: With `CN(C)S(=O)(=O)Oc1ccc(Cl)cc1C(=O)Nc1cccc(C(F)(F)F)c1` as the molecule, how does the AC50 read?
Answer: 7.08 µM (active)

Question: With `O=C(O)[C@@H](O)Cc1ccccn1` as the molecule, how does the activity, negative = inhibition read?
Answer: -9.06% [at 11.4 µM]

Question: For `COc1ccc(-n2c(=O)c(C)nc3cnc(N4CCNCC4)nc32)cc1`, which AC50 is on record?
Answer: 15.8 µM (active)

Question: `COc1cc2c(cc1OC)[C@H](c1ccccc1)CN(C)CC2` was tested. Which “activity, negative = inhibition” value did it give?
Answer: -1.36%

Question: For `Cc1ccccc1C(=O)c1c[nH]c(C(=O)NCc2cccs2)c1`, which AC50 is on record?
Answer: 10 µM (active)

Question: How did the “activity, negative = inhibition” value turn out when `COc1ccc(NC(=O)c2ccc(C(=O)c3cc(OC)ccc3OC)cc2)cc1` was run?
Answer: -14.8%

Question: Which AC50 does the source give for `C=CCNC(=S)N/N=C/c1ccc(OCc2ccccc2)cc1` here?
Answer: 14.1 µM (active)

Question: For `C=CCSc1ccsc1C(=O)O`, which “activity, negative = inhibition” value is on record?
Answer: 4%

Question: How did the “activity, negative = inhibition” value turn out when `CCS(=O)(=O)N(C)[C@@H]1c2cc(C#N)ccc2OC(C)(C)[C@H]1O` was run?
Answer: -4.66%

Question: `CCC(C)(NC(=O)c1ccccn1)C(=O)NC1CCCCC1` (configuration not stated) was tested. Which “activity, negative = inhibition” value did it give?
Answer: -23.3%

Question: For `CC1CCN(C(=O)CSc2nc3cccnc3n2C)CC1`, which AC50 is on record?
Answer: 20 µM (active)

Question: `Cc1ccccc1C(=O)NNC(=O)c1ccoc1C` was tested. Which “activity, negative = inhibition” value did it give?
Answer: -5.51%

Question: With `COc1ccc(O[C@H]2C=C[C@@H](c3ccccc3)O[C@H]2COC(=O)CC/C(C)=N\O[C@@H](C)c2cc(-c3c(C)cc(C)cc3C)no2)cc1` as the molecule, how does the activity, negative = inhibition read?
Answer: -2.73% [at 11.4 µM]

Question: `Cc1ccc(C(=O)O/N=C\c2ccc(N3CCCCC3)c([N+](=O)[O-])c2)cc1` was tested. Which AC50 did it give?
Answer: 0.251 µM (active)

Question: Which “activity, negative = inhibition” value does the source give for `CCOC(=O)C(C)CC(C)C(=O)N1CCOCCN(C(=O)C(C)CC(C)C(=O)OCC)CCOCC1` (configuration not stated) here?
Answer: 1.57%

Question: For `CNc1ccnc(-c2ccccc2C(F)(F)F)n1`, which AC50 is on record?
Answer: 12.6 µM (active)

Question: How did the AC50 turn out when `CN(C)Cc1ccccc1-c1ccc2ncnc(N(C)C)c2c1` was run?
Answer: 12.6 µM (active)

Question: `OC[C@@H]1O[C@@H](O)[C@H](N=Cc2ccc3c(c2)OCO3)[C@@H](O)[C@@H]1O` was tested. Which activity, negative = inhibition did it give?
Answer: -24.4% [at 2.29 µM]

Question: For `CN(C)c1ccc(-c2nc(N(C)C)c3ccccc3n2)cc1`, which AC50 is on record?
Answer: 0.251 µM (active)

Question: How did the AC50 turn out when `c1ccc(-c2nccc(-c3ccc(-n4cnc5ccccc54)cc3)n2)nc1` was run?
Answer: 10 µM (active)

Question: `COc1ccc(NC(=O)C23CC4CC(C2)CC(n2cnc(Br)n2)(C4)C3)c(C)c1` was tested. Which “activity, negative = inhibition” value did it give?
Answer: -11%

Question: For `O=C(N[C@@]1(C(=O)O)C[C@@H]1c1ccccc1)c1ccccc1`, which activity, negative = inhibition is on record?
Answer: 2.45% [at 11.4 µM]

Question: For `CC(C)=CCC/C(C)=C/CO/N=C1/C[C@@H](O)[C@@H](O)[C@@H]2[C@@H]3C(=O)N(C(C)(C)C)C(=O)[C@H]3CC[C@@H]12`, which activity, negative = inhibition is on record?
Answer: -0.662% [at 11.4 µM]

Question: For `COc1ccc(CCN(C(=O)C(F)(F)F)C(C(=O)NC2CCCC2)c2cccs2)cc1` (configuration not stated), which AC50 is on record?
Answer: 12.6 µM (active)

Question: With `O=C(Nc1ccc(OC(F)(F)F)cc1)c1n[nH]c(Cn2cncn2)n1` as the molecule, how does the AC50 read?
Answer: 0.158 µM (active)

Question: How did the AC50 turn out when `CN(C)c1ccc(-c2ccc3ncnc(-n4ccnc4)c3c2)cc1` was run?
Answer: 0.316 µM (active)

Question: For `COc1ccc(CNc2nc(-c3cccc(NS(C)(=O)=O)c3)nc3ccccc23)c(OC)c1`, which AC50 is on record?
Answer: 15.8 µM (active)

Question: With `CN(C)c1ccc(-c2cc(N(C)Cc3ccco3)ncn2)cc1` as the molecule, how does the AC50 read?
Answer: 0.316 µM (active)

Question: How did the AC50 turn out when `c1ccc(Nc2nc(-c3cccnc3)nc3ccccc23)cc1` was run?
Answer: 0.398 µM (active)

Question: With `NCC(=O)Nc1ccccc1` as the molecule, how does the AC50 read?
Answer: 2.51 µM (active)

Question: For `CCCCCCCCCCCCCCCC(=O)NC(C)C`, which “activity, negative = inhibition” value is on record?
Answer: -6.69%

Question: How did the AC50 turn out when `Cc1nc(S(=O)(=O)N(C)c2ccccc2)c(C#N)c(C)c1Cl` was run?
Answer: 15.8 µM (active)

Question: With `COc1cccc(OCc2nnc(SCC(=O)NCc3ccco3)n2C)c1` as the molecule, how does the “activity, negative = inhibition” value read?
Answer: -10.2%

Question: Which activity, negative = inhibition does the source give for `CC(C)c1ccc(/C(C(=O)O)=C(\O)C(=O)O)cc1` here?
Answer: -18.6% [at 11.4 µM]

Question: Which activity, negative = inhibition does the source give for `Cc1ccc(S(=O)(=O)N[C@H]2COC(=O)C/C=C\[C@@H](C)[C@H](NS(=O)(=O)c3ccc(C)cc3)COC(=O)[C@H](C)NC(=O)C/C=C\[C@H]2C)cc1` here?
Answer: -1.96% [at 11.4 µM]

Question: For `C[C@H](CN(C)C)C(O)(c1ccccc1)c1ccccc1`, which activity, negative = inhibition is on record?
Answer: 5.76% [at 11.4 µM]

Question: With `Brc1ccc2ncnc(Nc3cccc4ccccc34)c2c1` as the molecule, how does the AC50 read?
Answer: 1.58 µM (active)

Question: How did the “activity, negative = inhibition” value turn out when `Cc1ccc(C(=O)Nc2ccc(C(=O)/C=C/c3cccs3)cc2)cc1` was run?
Answer: -9.32%

Question: `Cc1noc(C)c1-c1nccc(N(C)Cc2ccco2)n1` was tested. Which AC50 did it give?
Answer: 2 µM (active)
